Data: article PMC4336329 (PLoS ONE, 2015)
About 14,000 (4.5%) of roughly 310,000 compounds showed an effect of 50% or more. The effect is printed as a negative number. The sample holds strong results, similar compounds and a random draw of the others, so the mix is not that of the screen.

What follows are compounds tested against human ether-à-go-go-related gene (hERG) potassium channel (human, UniProt Q12809) (assay: primary screen, population patch clamp on CHO cells stably expressing hERG; higher = less effect of the substance).
Sequence of human ether-à-go-go-related gene (hERG) potassium channel (Q12809 whole entry, looked up): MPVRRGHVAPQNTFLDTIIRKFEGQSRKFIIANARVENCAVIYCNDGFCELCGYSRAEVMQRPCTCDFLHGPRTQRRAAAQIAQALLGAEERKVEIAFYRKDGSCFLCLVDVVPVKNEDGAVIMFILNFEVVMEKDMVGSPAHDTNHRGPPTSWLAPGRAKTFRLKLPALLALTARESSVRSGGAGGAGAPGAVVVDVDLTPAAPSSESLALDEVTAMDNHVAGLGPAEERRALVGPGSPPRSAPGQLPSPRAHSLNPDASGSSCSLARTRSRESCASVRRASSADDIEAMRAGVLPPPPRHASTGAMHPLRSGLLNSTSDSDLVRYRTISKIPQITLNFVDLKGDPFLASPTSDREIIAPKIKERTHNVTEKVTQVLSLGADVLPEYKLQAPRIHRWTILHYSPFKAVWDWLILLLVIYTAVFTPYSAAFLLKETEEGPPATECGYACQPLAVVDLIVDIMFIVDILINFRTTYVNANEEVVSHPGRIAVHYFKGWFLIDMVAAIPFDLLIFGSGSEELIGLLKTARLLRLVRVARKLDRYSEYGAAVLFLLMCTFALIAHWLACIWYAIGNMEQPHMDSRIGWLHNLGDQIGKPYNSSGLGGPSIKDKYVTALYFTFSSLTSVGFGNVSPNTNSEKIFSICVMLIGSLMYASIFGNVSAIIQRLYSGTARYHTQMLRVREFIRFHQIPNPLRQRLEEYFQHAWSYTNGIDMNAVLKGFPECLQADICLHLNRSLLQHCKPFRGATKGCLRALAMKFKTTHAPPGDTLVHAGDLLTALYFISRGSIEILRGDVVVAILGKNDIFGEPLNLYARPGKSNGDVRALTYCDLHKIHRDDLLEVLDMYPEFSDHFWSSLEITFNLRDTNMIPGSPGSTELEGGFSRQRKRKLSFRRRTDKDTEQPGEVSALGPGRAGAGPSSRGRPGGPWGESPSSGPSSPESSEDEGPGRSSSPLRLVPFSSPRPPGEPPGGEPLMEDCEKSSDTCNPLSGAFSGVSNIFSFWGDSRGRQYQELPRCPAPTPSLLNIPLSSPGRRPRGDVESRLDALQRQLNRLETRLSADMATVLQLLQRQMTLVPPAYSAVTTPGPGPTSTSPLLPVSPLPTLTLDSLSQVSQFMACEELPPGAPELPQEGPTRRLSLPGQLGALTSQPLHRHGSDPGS
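Also: peak tail current of the secondary pulse compared with the same well before compound.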

Structure (SMILES)	hERG current change (%, negative = inhibition) at 10uM [%]
CSCCCN1CCCC(CO)(Cc2ccccc2F)C1 (stereo not drawn)	-38.3
COc1ccc(NC(=O)C2CCCN2S(=O)(=O)c2ccc3c(c2)CCC(=O)N3)cc1Cl (stereo not drawn)	-27.8
COc1cccc(CN2CCN(C(=O)c3cc(-c4ccncc4)nc4ccc(C)cc34)CC2)c1	-71
O=C(C[n+]1ccn(-c2ccccc2)c1)c1ccc([N+](=O)[O-])cc1.[Br-]	-61.3
CC(C)(C)c1ccc(/C=C(\c2nc3ccccc3[nH]2)S(=O)(=O)c2ccccc2)cc1	0.84
Cc1ccccc1CCNCc1ccc(Br)cc1	-53.6
C(=N\N1CCN(c2ccccn2)CC1)/c1ccccn1	13.5
CC(=O)NC(=C(Cl)Cl)S(=O)(=O)c1ccccc1	23.9
CCc1nc(SCC(=O)Nc2cc(OC)ccc2OC)c2c(C)c(C)sc2n1	3.63
CCOC(=O)C1CCN(C(=O)Cn2cnc3sc(C)c(S(=O)(=O)N4CCOCC4)c3c2=O)CC1	-14
CC(C)CNC(=O)COC(=O)/C=C/c1ccccc1[N+](=O)[O-]	5.61
Cc1c(CN2CCC(CO)(CCOc3ccccc3)CC2)[nH]c2ccc(Cl)cc12	-71
CCOc1ccc(S(=O)(=O)N2CCC(C(=O)NC3CCCCC3)CC2)cc1	18.3
CC(=O)Nc1ccc(/C(C)=N/NC(=O)c2ccc(CN3CCOCC3)cc2)cc1	25.2
Cn1c(SCC(=O)NC2CC2)nnc1C(F)(F)F	-1.32
COc1cc(Cl)c(C)cc1NC(=O)CCCn1c(=O)oc2ccccc21	-58.7
COc1ccc(CN2C(=O)c3ccccc3C2=O)cc1C(=O)Nc1ccccc1N1CCOCC1	-10.7
COc1cc(CNCCN2CCOCC2)ccc1OCc1ccc(Cl)cc1.Cl	-42.1
O=C(Nc1ccc[n+](CC(=O)c2cccc3ccccc23)c1)c1ccccc1.[Br-]	-58.9
CCC(C(=O)NC(C)(C)C)N(Cc1ccco1)C(=O)CNS(=O)(=O)c1ccc(OC)cc1 (stereo not drawn)	7.49
CCN(CC)CCNC(C(=O)Nc1cc(C(F)(F)F)ccc1Cl)c1ccccc1 (stereo not drawn)	-76.4
CC(=O)NCCC(Cc1ccccc1)c1ccco1 (stereo not drawn)	5.91

Structure (SMILES)	hERG current change (%, negative = inhibition) at 10uM [%]
O=C(CSc1ccccc1)Nc1cc(S(=O)(=O)N2CCOCC2)ccc1N1CCOCC1	14.5
Cc1nn(CC(=O)N2CCN(Cc3ccccc3)CC2)c(=O)c2ccccc12	-2.85
O=NN(CCc1ccncc1)c1ccc(OCc2ccccc2)cc1	-65.2
O=C(O)c1ccccc1-c1nc2ccccc2c(=O)n1O	14.9
CCOC(=O)N1CCN(CCC(=O)Nc2cccc(C)c2)CC1.Cl	1.45
CCN(CC)CCCNC(=O)c1cc(-c2ccc(Cl)cc2)on1	-63.4
CCCCN1C(=O)c2ccc(C(=O)Nc3ccc(S(=O)(=O)N(C)C)cc3)cc2C1=O	-0.448
COc1ccccc1N1CCN(CC(O)COCCOc2ccc(Br)cc2)CC1.Cl (stereo not drawn)	-58.8
C=CCOC(=O)C(=O)/C=C/c1c(C)n(C)n(-c2ccccc2)c1=O	27.2
COc1ccc2oc(=O)c(C(=O)N3c4ccccc4CC3C)cc2c1 (stereo not drawn)	-21.6
COc1ccc(CCC(=O)OCC(=O)c2c(N)n(CC(C)C)c(=O)n(C)c2=O)cc1	-33.4
CCN(Cc1ccccc1)C(=O)C1CCN(CC2CC=CCC2)CC1.O=C(O)C(=O)O (stereo not drawn)	-46.9
N#Cc1nc(-c2ccco2)oc1N1CCN(C(c2ccccc2)c2ccccc2)CC1	-0.82
COc1cccc(C2C(C(=O)c3cc4ccccc4o3)=C(O)C(=O)N2c2cc(C)on2)c1 (stereo not drawn)	7.91
O=C(C1=C[C@@H](c2ccc3c(c2)OCO3)C[C@@H](OCCCCO)O1)N1CCN(Cc2ccc3c(c2)OCO3)CC1	-65.9
CC(C)C(c1nnnn1Cc1cccs1)N1CCN(C2CCCC2)CC1 (stereo not drawn)	-30.9
CCOC(=O)/C=c1\s/c(=C\c2c(OC)ccc3ccccc23)c(=O)n1CC(=O)NCC1CCCO1 (stereo not drawn)	2.13
CCOC(=O)N1CCN(C(=O)CSc2ccc(-c3ccncc3)nn2)CC1	-0.414
O=C(c1cccs1)N1CCCC(c2nc3c(nnn3Cc3c(Cl)cccc3Cl)c(=O)[nH]2)C1 (stereo not drawn)	-46.9
CCN1CCN(Cc2ccc(NC(=O)Nc3ccccc3Cl)cc2)CC1	-22.8
CCCN(CCC)CCCNC(=O)c1cc2cc3ccc(Cl)cc3nc2o1	-61
C/C(=N\NC(=O)c1ccncc1)c1cc2ccccc2o1	-20.5

Structure (SMILES)	hERG current change (%, negative = inhibition) at 10uM [%]
Cn1c(=O)c2c(nc(CN3CCN(c4ccc(F)cc4)CC3)n2Cc2ccccc2F)n(C)c1=O	-6.93
O=C(C1=C[C@H](c2ccc(C(F)(F)F)cc2)C[C@H](OCCCCO)O1)N1CCN(Cc2ccc3c(c2)OCO3)CC1	-44.1
Cc1ccc(C(=O)N/C(=C\c2ccc(-c3ccc(Cl)cc3)o2)C(=O)NCCCN(C)C)cc1	-85
CN(C)CCCNC(=S)Nc1ccc(Oc2ccccc2)cc1	-3.24
CCCN(CCC)CCCNC(=S)Nc1ccc2nc(N3CCN(CC)CC3)cc(C)c2c1	-3.08
CCOc1ccc2nc(NCCNC(=O)c3cc(OC)c(OC)c(OC)c3)c(C#N)cc2c1	5.24
CCN1CCN(c2ccc(S(=O)(=O)N3CCOCC3)cc2NC(=O)CC(C)C)CC1	0.99
Cc1ccc(N2CCN(c3cc(C)nc4nc(C)nn34)CC2)c(C)c1	-72.6
CCC1CSC(Nc2ccc(C(=O)/C=C/c3ccc(OC)c(OC)c3)cc2)=N1 (stereo not drawn)	-52.4
CCCc1nn(C)c2c1C(c1ccncc1)C(C#N)=C(N)O2 (stereo not drawn)	15.4
O=C(C1=C[C@H](c2ccc3c(c2)OCO3)C[C@H](OCCCCO)O1)N1CCOCC1	-1.14
NNC(=O)CSc1nnc(-c2ccccc2)n1-c1ccccc1	8.61
CCOC(=O)C1=C(CN2CCCCCC2)NC(=O)NC1c1ccc2c(c1)OCO2 (stereo not drawn)	-48.2
Cc1ccc(-n2c(SCC(=O)N3c4ccccc4Sc4ccccc43)nnc2-c2ccncc2)cc1	-3.06
Cc1c(C)c2ccc(OCC(=O)NCCN3CCOCC3)c(C)c2oc1=O	1.61
CCOC(=O)C1=C(C)NC(=O)C(C(N)=O)C1c1ccccc1 (stereo not drawn)	5.2
Cc1cccn2c(=O)c3cc(C(=O)NC4CCCC4)c(=N)n(CCc4ccccc4)c3nc12	-74.5
COc1ccc(S(=O)(=O)N2CCN(CC(=O)Nc3cccc(OC)c3)CC2)cc1	-31.4
CC(=O)Nc1ccc(N2CCc3c(C)c(C#N)c4nc5ccccc5n4c32)cc1	8.55
O=S(=O)(NCc1ccccc1)[C@@H]1CC2C=CC1C2 (stereo partly drawn)	1.81
COc1ccc(Br)cc1/C(C)=N/NC1=NCCN1.Cl	-26.7
COc1ccc(C(=O)NCC(=O)OCC(=O)N2N=C(c3ccc(Cl)cc3)CC2c2ccco2)cc1OC (stereo not drawn)	-5.57

Structure (SMILES)	hERG current change (%, negative = inhibition) at 10uM [%]
O=c1oc2ccccc2c(Cl)c1CN1CCCCC1	24.1
COc1ccccc1N1CCN(CC(=O)Nc2ccc3c(c2)OCCO3)CC1	-6.03
Cc1ccc(S(=O)(=O)CC(=O)N2CCN(c3ccccc3F)CC2)cc1	-16.8
COc1ccc(NC(C)=O)c(C)c1	18.2
COc1ccc(-c2cc(C(=O)NCc3cn(C)nc3C)c3ccccc3n2)cc1OC	2.61
CCN(CC)CCNC(=O)c1ccc(CS(=O)(=O)c2ccccc2C)o1	-24
Cc1ccc2c(C)c(C(=O)N(Cc3ccncc3)CC3CCCO3)oc2c1C (stereo not drawn)	-51.9
C=CCN1N=C(/C=C/c2ccc(OC)cc2)CCC1=O	6.48
CCN(CC(=O)Nc1cc(C)nn1-c1nc(C)cc(C)n1)Cc1ccccc1	-42.8
CC(C)CNS(=O)(=O)c1ccc(OCC(=O)NCc2ccco2)cc1	-11.6
O=C(/C=C/c1cccc(F)c1)NC1CCN(Cc2ccccc2)CC1	-70.6
COCCn1c(C)cc(C2=NNC(=Nc3ccc(OC)cc3)SC2)c1C	1.3
Cc1nn(C(=O)c2cccc([N+](=O)[O-])c2)c(C)c1Sc1ccccc1	7.61
COc1ccc(NC(=O)C2CCN(c3cnccn3)CC2)cc1OC	15.5
COc1ccc(C(=O)COc2ccc3ccc(=O)oc3c2)cc1	-3.32
Nc1c(Cl)c(Cl)nc(C(=O)OCC(=O)NCc2ccccc2)c1Cl	-18.2
c1ccc(CSc2nnc3ccc(-c4ccncc4)nn23)nc1	7.44
CCn1c(SCC(=O)C(C)(C)C)nnc1-c1cccnc1	-0.363
CCc1ccc(N2CC(C(=O)OCC(=O)c3c(N)n(CC(C)C)c(=O)n(C)c3=O)CC2=O)cc1 (stereo not drawn)	-7.72
COc1ccc(C)cc1NC(=O)NC1CCCCCCC1	21
Cc1cc(S(=O)(=O)Nc2ccc(C(=O)NCC3(N(C)C)CCCCC3)cc2)ccc1F	-49.2
